NRP1-CendR mod: modulators of CendR peptide binding to NRP-1, primary screen, biochemical, fluorescence polarization, uHTS; FAM-RPARPAR peptide binding to NRP-1; 360,000 compounds, 0.85% hits; Neuropilin-1 (Homo sapiens), O14786; inhibition, % at 25 µM; AID 602438, 2012;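 active = inhibition or corrected inhibition above about 18%, plus a signal ratio from 0.5 to 1.5, limit read from the data, passing the limit was not always enough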
ADAM10 inh: human ADAM10 inhibitors, primary screen, biochemical, QFRET, HTS; recombinant ADAM10, EDANS/DABCYL FRET peptide cleavage, 3 h; Disintegrin and metalloproteinase domain-containing protein 10 (Homo sapiens), O14672; 370,000 compounds, 0.62% hits; AID 720582, 2013; inhibition, % at 7 µM;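 active = inhibition above a per-campaign cutoff equal to the mean of compounds falling between control-based bounds plus 3 SD, cut at about 20% in these data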
ADAM17 inh: ADAM17 inhibitors, primary screen, biochemical, QFRET | recombinant ADAM17, EDANS/DABCYL FRET peptide cleavage | Disintegrin and metalloproteinase domain-containing protein 17 (Homo sapiens), P78536 | inhibition, % at 6.95 µM | 370,000 compounds, 0.83% hits;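 active = inhibition above the mean of compounds lying between control limits plus 3 SD, set per campaign, cut at about 8.5% in these data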
Target sequence (P78536 215-824 limits assumed): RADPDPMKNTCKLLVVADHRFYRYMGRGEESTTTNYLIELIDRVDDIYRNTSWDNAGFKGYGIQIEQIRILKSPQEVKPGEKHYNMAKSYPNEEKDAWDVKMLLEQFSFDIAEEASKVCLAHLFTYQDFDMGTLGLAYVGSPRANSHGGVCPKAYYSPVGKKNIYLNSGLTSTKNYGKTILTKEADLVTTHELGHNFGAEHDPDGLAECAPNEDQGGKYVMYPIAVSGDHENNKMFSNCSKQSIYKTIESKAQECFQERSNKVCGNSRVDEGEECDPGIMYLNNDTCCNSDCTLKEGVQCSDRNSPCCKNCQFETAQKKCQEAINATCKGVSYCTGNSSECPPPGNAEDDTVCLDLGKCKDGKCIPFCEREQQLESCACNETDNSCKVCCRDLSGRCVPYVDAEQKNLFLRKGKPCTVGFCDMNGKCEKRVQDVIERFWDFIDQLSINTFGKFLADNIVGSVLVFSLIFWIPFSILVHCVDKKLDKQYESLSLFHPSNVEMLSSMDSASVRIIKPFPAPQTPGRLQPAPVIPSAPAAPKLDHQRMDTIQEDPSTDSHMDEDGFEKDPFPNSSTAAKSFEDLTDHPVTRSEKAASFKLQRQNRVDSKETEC
APOBEC3G inh: APOBEC3G DNA deaminase inhibitors, primary screen, biochemical, fluorescence, single-stranded DNA substrate, uHTS. DNA dC->dU-editing enzyme APOBEC-3G (Homo sapiens), Q9HC16. recombinant A3G, ssDNA deamination FAM/TAMRA fluorescence. inhibition, % at 20 µM. 330,000 compounds, 0.28% hits;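 active = inhibition of at least 40% at 20 µM, with no more than 30% in the related APOBEC3A deaminase screen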
APOBEC3A inh: APOBEC3A ssDNA deaminase inhibitors, primary screen, selectivity assay for APOBEC3G inhibitor project, biochemical, FAM/TAMRA oligo cleavage fluorescence. recombinant A3A, FAM/TAMRA ssDNA deamination fluorescence. DNA dC->dU-editing enzyme APOBEC-3A (Homo sapiens), P31941. 330,000 compounds, 0.41% hits. inhibition, % at 20 µM;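 active = at least 40% inhibition at 20 µM here, with at most 30% in a related deaminase screen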
A3G conf: APOBEC3G deaminase inhibitor retest, confirmation, biochemical, fluorescence, single-stranded DNA substrate, single concentration; shares compounds with APOBEC3G inh; recombinant A3G ssDNA deaminase, UDG/FAM-TAMRA fluorescence; inhibition, % at 20 µM; 890 compounds, 72% hits; AID 493152, 2011;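 active = inhibition reaching a set limit in any replicate at 20 µM, the limit being 80% of the first screen's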
UDG ctr A3G: E. coli UDG inhibitors, confirmation, counter-screen for APOBEC3G inhibitor project, biochemical, single concentration, fluorescence, FAM/TAMRA oligo; inhibition, % at 20 µM; 710 tested, under 10 active; UDG counterscreen; AID 504715, 2011; shares compounds with APOBEC3G inh;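 active = compounds giving 40% or more inhibition at 20 µM in any one of the three replicates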;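 also: inhibitors lower the FAM signal released by uracil excision and alkaline cleavage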
Hits are given with their value. Sampled rows, rich in hits. Any-hit rate of the full collection: about 2.4%.

Results for COc1cccc(-c2cccc3c4c([nH]c23)[C@@H]2C[C@H]3[C@@H](C(=O)N2CC4)[C@H](C)ON3C)c1 ?
ADAM10 inh: inactive; ADAM17 inh: inactive

How did O=[N+]([O-])c1ccccc1/C=N/n1c(-c2cccnc2)n[nH]c1=S do in these assays?
NRP1-CendR mod: inactive; ADAM10 inh: inactive; ADAM17 inh: inactive; APOBEC3G inh: 69.4; APOBEC3A inh: inactive; A3G conf: 80.5; UDG ctr A3G: inactive

How did Fc1ccc2nc(-c3ccc(CN4CCC(c5nc6ccccc6[nH]5)CC4)cc3)c(-c3ccccc3)nc2c1 do in these assays?
ADAM10 inh: inactive; ADAM17 inh: inactive

How did CCCC(=O)Nc1ccc(S(=O)(=O)N2CCCC2)cc1 do in these assays?
NRP1-CendR mod: inactive; ADAM10 inh: inactive; ADAM17 inh: inactive; APOBEC3G inh: inactive; APOBEC3A inh: inactive

Results for CCN1CCN(c2nc(C)nc3c2sc(=S)n3C)CC1 ?
NRP1-CendR mod: inactive; ADAM10 inh: inactive; ADAM17 inh: inactive; APOBEC3G inh: 46; APOBEC3A inh: inactive; A3G conf: 45

How did O=S(=O)(c1ccccc1)N1CCN(S(=O)(=O)c2ccccc2)C1 do in these assays?
NRP1-CendR mod: inactive; ADAM10 inh: inactive; ADAM17 inh: inactive; APOBEC3G inh: inactive; APOBEC3A inh: inactive

How did COC(=O)[C@H]1[C@@H](O)[C@@]2(O)c3c(OC)cc(OC)cc3O[C@@]2(c2ccc(OC)cc2)[C@@H]1c1ccc(F)cc1 do in these assays?
ADAM10 inh: inactive; ADAM17 inh: inactive

How did COCc1cc(N2CCN(C(=O)OC(C)(C)C)C[C@H]2C)ccc1N1CCN(Cc2ccccc2)[C@H](C)C1 do in these assays?
ADAM10 inh: inactive; ADAM17 inh: inactive

What do the screens show for `C=C(C)C(=O)Nc1cccc(C2=NOC3(C2)C[C@@H](C(N)=O)N(C(=O)/C=C/CC)C3)c1` (some centres undefined)?
NRP1-CendR mod: inactive; ADAM10 inh: inactive; ADAM17 inh: inactive; APOBEC3G inh: 91.4; APOBEC3A inh: inactive; A3G conf: 92.8; UDG ctr A3G: inactive

Results for CC(C)C[C@@H](CNCC(=O)[C@H](Cc1c[nH]c2ccccc12)NC(=O)c1[nH]cnc1C(=O)N[C@@H](C)CN)NC(=O)c1nc[nH]c1C(=O)N[C@@H](Cc1ccccc1)C(=O)O ?
NRP1-CendR mod: inactive; ADAM10 inh: inactive; ADAM17 inh: inactive

What do the screens show for `O=C(NCCc1ccccc1Cl)[C@@H]1CCCN1C(=O)[C@@H](NC(=O)N1CCOCC1)c1ccccc1`?
ADAM10 inh: inactive; ADAM17 inh: inactive

How did COc1ccc(O)c(C(=O)C2c3ccccc3C(=O)N2c2ccc(C)cc2)c1 (centres undefined) do in these assays?
NRP1-CendR mod: inactive; ADAM10 inh: inactive; ADAM17 inh: inactive; APOBEC3G inh: 75.4; APOBEC3A inh: inactive; A3G conf: 87.8; UDG ctr A3G: inactive

What do the screens show for `CCC(C)N(Cc1ccc(OC)cc1OC)S(=O)(=O)c1cc(Br)ccc1Br` (centres undefined)?
ADAM10 inh: inactive; ADAM17 inh: inactive

What do the screens show for `Cc1cc(F)ccc1S(=O)(=O)Nc1ncnc2sc3c(c12)CCC3`?
NRP1-CendR mod: inactive; ADAM10 inh: inactive; ADAM17 inh: inactive; APOBEC3G inh: 51.1; APOBEC3A inh: inactive; A3G conf: inactive; UDG ctr A3G: inactive

What do the screens show for `COc1ccnc(N2CCN(c3cccc(C(F)(F)F)c3)CC2)c1C#N`?
NRP1-CendR mod: inactive; ADAM10 inh: inactive; ADAM17 inh: inactive; APOBEC3G inh: 46.8; APOBEC3A inh: inactive; A3G conf: inactive

How did CCCCOCC1CN(CCCC)S(=O)(=O)c2c(NCc3cc(OC)c(OC)c(OC)c3)cccc2O1 (centres undefined) do in these assays?
ADAM10 inh: inactive; ADAM17 inh: inactive

How did S=c1[nH]nc(-c2cccnc2)n1/N=C/C=C/c1ccccc1 do in these assays?
NRP1-CendR mod: inactive; ADAM10 inh: inactive; ADAM17 inh: inactive; APOBEC3G inh: 41.7; APOBEC3A inh: inactive; A3G conf: 75.4; UDG ctr A3G: inactive

How did Cc1cccnc1N=O do in these assays?
ADAM10 inh: inactive; ADAM17 inh: inactive

Results for CCCCCCCCN1C(=O)N2Cc3ccccc3C2CS1(=O)=O (centres undefined) ?
ADAM10 inh: inactive; ADAM17 inh: inactive

What do the screens show for `COc1cccc(CNC(=O)[C@H]2CCCN2C(=O)[C@H]2CCCN2C(=O)c2ccccc2C(F)(F)F)c1`?
ADAM10 inh: inactive; ADAM17 inh: inactive

What do the screens show for `O=S(=O)(Nc1ccc(O)c(NS(=O)(=O)c2ccccc2)c1)c1ccccc1`?
NRP1-CendR mod: inactive; ADAM10 inh: inactive; ADAM17 inh: inactive; APOBEC3G inh: 50.2; APOBEC3A inh: inactive; A3G conf: 69.0; UDG ctr A3G: inactive

What do the screens show for `CCOC(=O)c1c(NC(=O)c2ccccc2Cl)sc2c1CCc1ccccc1-2`?
NRP1-CendR mod: inactive; ADAM10 inh: inactive; ADAM17 inh: inactive; APOBEC3G inh: 57; APOBEC3A inh: inactive; A3G conf: 75; UDG ctr A3G: inactive

What do the screens show for `CN(CC(=O)Nc1n[nH]c(=S)s1)S(=O)(=O)c1cccc2cccnc12`?
NRP1-CendR mod: inactive; ADAM10 inh: inactive; ADAM17 inh: inactive; APOBEC3G inh: 75.4; APOBEC3A inh: inactive; A3G conf: 95.1; UDG ctr A3G: inactive

Results for COc1ccc2nc(NC(=O)C3CCN(S(=O)(=O)c4cccs4)CC3)sc2c1 ?
NRP1-CendR mod: inactive; ADAM10 inh: inactive; ADAM17 inh: inactive; APOBEC3G inh: inactive; APOBEC3A inh: inactive

Results for Cc1ccccc1N=Nc1c(N)[nH]n(-c2ccccc2)c1=O ?
ADAM10 inh: inactive; ADAM17 inh: inactive

How did CCOC(=O)Nc1ccc2c(c1)[C@]1(CC(=O)N(CC(C)C)C1c1ccccc1)C(=O)N2C (some centres undefined) do in these assays?
ADAM10 inh: inactive; ADAM17 inh: inactive

Results for O=C(COC(=O)CCCN1C(=O)c2cccc3cccc(c23)C1=O)Nc1cccc(C(F)(F)F)c1 ?
NRP1-CendR mod: inactive; ADAM10 inh: inactive; ADAM17 inh: inactive; APOBEC3G inh: 56.2; APOBEC3A inh: inactive; A3G conf: inactive

How did Cc1nc2ccc(Nc3nc4cc(S(=O)(=O)N5CCOCC5)ccc4o3)cc2s1 do in these assays?
NRP1-CendR mod: inactive; ADAM10 inh: inactive; ADAM17 inh: inactive; APOBEC3G inh: 56; APOBEC3A inh: inactive; A3G conf: 47; UDG ctr A3G: inactive

What do the screens show for `CC(=O)C[C@H]1c2cc(C(F)(F)F)ccc2S(=O)(=O)N1c1ccc(N(C)C)cc1`?
NRP1-CendR mod: inactive; ADAM10 inh: inactive; ADAM17 inh: inactive; APOBEC3G inh: inactive; APOBEC3A inh: inactive
